The values that follow come from article PMC7862700, “An all-to-all approach to the identification of sequence-specific readers for epigenetic DNA modifications on cytosine”.

Holding throughout (test): DAPPL (digital affinity profiling via proximity ligation, sequencing); 10 mM Tris-HCl pH 7.5, 50 mM NaCl, 1 mM DTT, 4% glycerol, room temperature, 30 min; GST-TFs on glutathione beads, 16-mer random dsDNA library, 0.1% formaldehyde crosslink after washing; high values mean tight binding
One assay has as its target T1, FEV (Homo sapiens, UniProt Q99581 1-238).
T1 sequence: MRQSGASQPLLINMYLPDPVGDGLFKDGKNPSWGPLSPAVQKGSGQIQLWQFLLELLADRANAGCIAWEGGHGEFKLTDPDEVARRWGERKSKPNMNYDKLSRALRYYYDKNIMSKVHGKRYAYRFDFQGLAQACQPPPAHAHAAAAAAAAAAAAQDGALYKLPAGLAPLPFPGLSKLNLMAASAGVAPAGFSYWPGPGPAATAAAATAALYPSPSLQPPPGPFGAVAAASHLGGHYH
The following applies: protein: recombinant; tags: N-terminal GST; dsDNA, one strand shown. A digest of the protocol:
(§1)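 Binding signal is given per hexamer as its read frequency for a factor divided by its frequency in the tag-only sample. GST-fused human transcription factors were expressed in yeast, captured on glutathione beads, barcoded with DNA and pooled with that sample, then incubated with 200 nmole of a 16-mer random double-stranded DNA library in Tris/NaCl/DTT/glycerol buffer for 30 min at room temperature. The pools were then washed, crosslinked, proximity-ligated, amplified by PCR and sequenced on an Illumina NextSeq500.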

Another assay concerns the target ETV5 (Homo sapiens, UniProt P41161 1-510). The following applies: protein: recombinant; tags: N-terminal GST; dsDNA, one strand shown. A digest of the protocol: as §1
Another assay deals with HSF1 (Homo sapiens, UniProt Q00613 1-529). The following applies: protein: recombinant; tags: N-terminal GST; chain copies: 3; dsDNA, one strand shown. A digest of the protocol: as §1
A further assay addresses T2, SPIC (Homo sapiens, UniProt Q8N5J4 1-248).
T2 sequence: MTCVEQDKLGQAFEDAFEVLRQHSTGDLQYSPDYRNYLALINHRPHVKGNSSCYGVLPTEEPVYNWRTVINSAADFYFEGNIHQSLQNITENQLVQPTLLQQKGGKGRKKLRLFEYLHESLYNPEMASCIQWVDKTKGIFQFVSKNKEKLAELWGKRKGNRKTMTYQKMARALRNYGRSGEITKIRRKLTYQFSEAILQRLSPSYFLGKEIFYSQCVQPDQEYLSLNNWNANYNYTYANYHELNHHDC
The note with it: protein: recombinant; tags: N-terminal GST; dsDNA, one strand shown. A digest of the protocol: as §1

In the next assay the target is ELF4 (Homo sapiens, UniProt Q99607 1-663). The note with it: protein: recombinant; tags: N-terminal GST; dsDNA, one strand shown. A digest of the protocol: as §1
Another assay concerns the target T3, ELK4 (Homo sapiens, UniProt P28324-2 1-405).
T3 sequence: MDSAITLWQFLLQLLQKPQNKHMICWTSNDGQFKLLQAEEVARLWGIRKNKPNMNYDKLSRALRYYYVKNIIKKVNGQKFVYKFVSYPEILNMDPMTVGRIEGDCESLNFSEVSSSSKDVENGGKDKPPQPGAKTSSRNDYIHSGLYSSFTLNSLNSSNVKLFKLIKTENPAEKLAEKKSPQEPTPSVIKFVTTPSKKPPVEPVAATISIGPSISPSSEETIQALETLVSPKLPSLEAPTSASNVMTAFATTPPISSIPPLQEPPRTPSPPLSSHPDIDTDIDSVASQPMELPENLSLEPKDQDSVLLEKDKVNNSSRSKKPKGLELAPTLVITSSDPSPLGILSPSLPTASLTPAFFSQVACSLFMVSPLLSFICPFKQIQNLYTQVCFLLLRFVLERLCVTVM
The note with it: protein: recombinant; tags: N-terminal GST; dsDNA, one strand shown. Put shortly:
as §1

In the next assay the target is T4, ETV2 (Homo sapiens, UniProt O00321 1-342).
T4 sequence: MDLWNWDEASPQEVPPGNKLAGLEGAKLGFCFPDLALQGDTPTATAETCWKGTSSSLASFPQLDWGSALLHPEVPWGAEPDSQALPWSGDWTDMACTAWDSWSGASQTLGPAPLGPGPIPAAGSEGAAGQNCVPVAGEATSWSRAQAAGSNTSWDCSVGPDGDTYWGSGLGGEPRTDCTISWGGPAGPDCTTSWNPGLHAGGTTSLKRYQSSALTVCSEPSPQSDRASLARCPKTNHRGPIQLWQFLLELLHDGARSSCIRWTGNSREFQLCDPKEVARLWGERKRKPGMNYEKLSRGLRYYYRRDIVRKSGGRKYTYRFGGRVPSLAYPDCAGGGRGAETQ
The following applies: protein: recombinant; tags: N-terminal GST; dsDNA, one strand shown. Put shortly:
as §1

The target of the next assay is T5, ELF3 (Homo sapiens, UniProt P78545 1-371).
T5 sequence: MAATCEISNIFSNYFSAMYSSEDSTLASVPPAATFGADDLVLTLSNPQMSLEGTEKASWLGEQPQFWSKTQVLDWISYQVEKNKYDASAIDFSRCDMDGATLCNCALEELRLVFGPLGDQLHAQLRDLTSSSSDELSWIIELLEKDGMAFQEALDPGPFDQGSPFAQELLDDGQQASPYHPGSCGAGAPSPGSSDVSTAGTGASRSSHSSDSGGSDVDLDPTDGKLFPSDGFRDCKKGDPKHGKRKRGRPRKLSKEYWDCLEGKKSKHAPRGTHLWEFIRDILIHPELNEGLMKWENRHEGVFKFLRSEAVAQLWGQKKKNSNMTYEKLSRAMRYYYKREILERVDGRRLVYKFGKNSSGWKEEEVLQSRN
The following applies: protein: recombinant; tags: N-terminal GST; dsDNA, one strand shown. A digest of the protocol:
as §1

A further assay addresses CRX (Homo sapiens, UniProt O43186 1-299). The note with it: protein: recombinant; tags: N-terminal GST; dsDNA, one strand shown. Put shortly:
as §1

Another assay concerns the target ETV1 (Homo sapiens, UniProt P50549 1-477). The following applies: protein: recombinant; tags: N-terminal GST; dsDNA, one strand shown. A digest of the protocol:
as §1

In another assay the target is T6, ERF (Homo sapiens, UniProt P50548 1-548).
T6 sequence: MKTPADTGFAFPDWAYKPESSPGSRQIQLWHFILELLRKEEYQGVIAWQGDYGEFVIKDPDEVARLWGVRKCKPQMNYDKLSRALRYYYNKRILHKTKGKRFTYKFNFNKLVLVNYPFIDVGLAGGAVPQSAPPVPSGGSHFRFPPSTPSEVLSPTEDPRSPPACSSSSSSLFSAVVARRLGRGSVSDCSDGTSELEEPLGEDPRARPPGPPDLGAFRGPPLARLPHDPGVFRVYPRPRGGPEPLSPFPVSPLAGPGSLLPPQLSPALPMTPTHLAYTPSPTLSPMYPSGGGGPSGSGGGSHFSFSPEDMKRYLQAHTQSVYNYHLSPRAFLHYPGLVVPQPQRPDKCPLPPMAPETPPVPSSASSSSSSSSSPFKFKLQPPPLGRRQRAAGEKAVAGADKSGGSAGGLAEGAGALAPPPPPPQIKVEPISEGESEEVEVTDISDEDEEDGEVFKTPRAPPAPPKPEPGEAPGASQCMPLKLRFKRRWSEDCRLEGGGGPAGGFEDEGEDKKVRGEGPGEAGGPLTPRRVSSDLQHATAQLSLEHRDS
The following applies: protein: recombinant; tags: N-terminal GST; dsDNA, one strand shown. A digest of the protocol: as §1

The next assay concerns the target T7, ETV3L (Homo sapiens, UniProt Q6ZN32 1-361).
T7 sequence: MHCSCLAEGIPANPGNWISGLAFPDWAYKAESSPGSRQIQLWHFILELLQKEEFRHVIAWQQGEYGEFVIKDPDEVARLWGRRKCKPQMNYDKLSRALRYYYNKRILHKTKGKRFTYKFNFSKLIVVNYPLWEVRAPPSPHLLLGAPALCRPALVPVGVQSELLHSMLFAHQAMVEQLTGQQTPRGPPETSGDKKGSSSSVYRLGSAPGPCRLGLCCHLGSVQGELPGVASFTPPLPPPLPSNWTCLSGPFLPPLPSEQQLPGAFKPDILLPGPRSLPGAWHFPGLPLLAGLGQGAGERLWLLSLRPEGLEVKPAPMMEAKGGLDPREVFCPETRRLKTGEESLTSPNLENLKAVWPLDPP
The note with it: protein: recombinant; tags: N-terminal GST; dsDNA, one strand shown. Put shortly: as §1

A further assay has as its target T8, ETS2 (Homo sapiens, UniProt P15036 1-469).
T8 sequence: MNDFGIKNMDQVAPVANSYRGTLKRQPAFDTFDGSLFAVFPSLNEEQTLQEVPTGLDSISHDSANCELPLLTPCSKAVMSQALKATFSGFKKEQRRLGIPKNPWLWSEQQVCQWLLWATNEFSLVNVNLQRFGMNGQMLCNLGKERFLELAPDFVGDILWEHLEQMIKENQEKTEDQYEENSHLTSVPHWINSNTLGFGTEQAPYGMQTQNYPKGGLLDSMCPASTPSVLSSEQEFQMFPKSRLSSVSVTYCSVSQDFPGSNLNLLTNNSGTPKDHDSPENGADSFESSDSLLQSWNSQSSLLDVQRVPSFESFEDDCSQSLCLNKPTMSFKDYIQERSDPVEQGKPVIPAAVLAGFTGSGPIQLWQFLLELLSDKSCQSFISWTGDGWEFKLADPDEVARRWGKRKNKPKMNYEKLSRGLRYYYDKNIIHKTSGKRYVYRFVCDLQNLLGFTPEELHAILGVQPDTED
The note with it: protein: recombinant; tags: N-terminal GST; dsDNA, one strand shown. A digest of the protocol: as §1

For another assay, the target named is T9, SPDEF (Homo sapiens, UniProt O95238 1-335).
T9 sequence: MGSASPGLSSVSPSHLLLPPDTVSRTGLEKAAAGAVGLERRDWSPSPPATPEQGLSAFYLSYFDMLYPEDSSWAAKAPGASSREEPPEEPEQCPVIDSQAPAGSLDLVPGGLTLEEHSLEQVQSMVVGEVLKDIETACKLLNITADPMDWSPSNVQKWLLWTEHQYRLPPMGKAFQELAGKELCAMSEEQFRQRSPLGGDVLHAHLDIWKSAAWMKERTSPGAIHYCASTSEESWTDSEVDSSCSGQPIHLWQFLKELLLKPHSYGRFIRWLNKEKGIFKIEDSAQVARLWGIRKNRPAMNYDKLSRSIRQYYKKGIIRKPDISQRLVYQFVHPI
The following applies: protein: recombinant; tags: N-terminal GST; dsDNA, one strand shown. Put shortly:
as §1

A further assay concerns the target T10, ETV7 (Homo sapiens, UniProt Q9Y603 1-341).
T10 sequence: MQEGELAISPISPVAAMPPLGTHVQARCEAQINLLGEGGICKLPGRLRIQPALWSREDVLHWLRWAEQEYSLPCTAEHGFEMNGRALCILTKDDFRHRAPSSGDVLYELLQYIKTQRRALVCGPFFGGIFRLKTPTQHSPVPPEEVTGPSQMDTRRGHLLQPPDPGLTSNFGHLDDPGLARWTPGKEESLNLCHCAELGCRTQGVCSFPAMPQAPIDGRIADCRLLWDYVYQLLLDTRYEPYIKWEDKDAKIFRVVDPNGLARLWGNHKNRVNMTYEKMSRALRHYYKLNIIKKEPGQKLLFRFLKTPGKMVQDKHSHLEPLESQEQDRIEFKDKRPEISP
The following applies: protein: recombinant; tags: N-terminal GST; dsDNA, one strand shown. Put shortly: as §1

A further assay addresses T11, ELF5 (Homo sapiens, UniProt Q9UKW6-2 1-255).
T11 sequence: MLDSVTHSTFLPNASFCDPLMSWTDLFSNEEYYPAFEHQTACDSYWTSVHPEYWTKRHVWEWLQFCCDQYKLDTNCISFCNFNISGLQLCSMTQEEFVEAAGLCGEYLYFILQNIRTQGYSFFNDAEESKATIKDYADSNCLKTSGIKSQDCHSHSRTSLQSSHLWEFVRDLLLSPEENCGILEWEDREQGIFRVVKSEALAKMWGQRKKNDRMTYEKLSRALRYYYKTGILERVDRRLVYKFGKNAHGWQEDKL
The following applies: protein: recombinant; tags: N-terminal GST; dsDNA, one strand shown. Put shortly: as §1

A further assay addresses T12, ETV3 (Homo sapiens, UniProt P41162-2 1-143).
T12 sequence: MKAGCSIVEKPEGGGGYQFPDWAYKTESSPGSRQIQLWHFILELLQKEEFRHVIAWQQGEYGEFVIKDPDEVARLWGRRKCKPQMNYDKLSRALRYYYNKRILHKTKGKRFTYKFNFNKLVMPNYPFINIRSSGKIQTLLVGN
The note with it: protein: recombinant; tags: N-terminal GST; dsDNA, one strand shown. A digest of the protocol:
as §1

In a further assay the target is ETV6 (Homo sapiens, UniProt P41212 1-452). The note with it: protein: recombinant; tags: N-terminal GST; dsDNA, one strand shown. A digest of the protocol:
as §1

Chain of CRX (O43186 whole entry): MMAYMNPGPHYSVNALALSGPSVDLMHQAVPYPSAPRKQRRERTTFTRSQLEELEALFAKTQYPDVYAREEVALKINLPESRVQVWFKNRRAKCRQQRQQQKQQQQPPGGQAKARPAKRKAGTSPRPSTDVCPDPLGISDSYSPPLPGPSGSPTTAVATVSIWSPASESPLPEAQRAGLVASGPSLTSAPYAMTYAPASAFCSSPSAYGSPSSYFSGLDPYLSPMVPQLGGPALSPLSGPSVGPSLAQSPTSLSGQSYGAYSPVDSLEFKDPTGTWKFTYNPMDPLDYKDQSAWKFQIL
Chain of ELF4 (Q99607 whole entry): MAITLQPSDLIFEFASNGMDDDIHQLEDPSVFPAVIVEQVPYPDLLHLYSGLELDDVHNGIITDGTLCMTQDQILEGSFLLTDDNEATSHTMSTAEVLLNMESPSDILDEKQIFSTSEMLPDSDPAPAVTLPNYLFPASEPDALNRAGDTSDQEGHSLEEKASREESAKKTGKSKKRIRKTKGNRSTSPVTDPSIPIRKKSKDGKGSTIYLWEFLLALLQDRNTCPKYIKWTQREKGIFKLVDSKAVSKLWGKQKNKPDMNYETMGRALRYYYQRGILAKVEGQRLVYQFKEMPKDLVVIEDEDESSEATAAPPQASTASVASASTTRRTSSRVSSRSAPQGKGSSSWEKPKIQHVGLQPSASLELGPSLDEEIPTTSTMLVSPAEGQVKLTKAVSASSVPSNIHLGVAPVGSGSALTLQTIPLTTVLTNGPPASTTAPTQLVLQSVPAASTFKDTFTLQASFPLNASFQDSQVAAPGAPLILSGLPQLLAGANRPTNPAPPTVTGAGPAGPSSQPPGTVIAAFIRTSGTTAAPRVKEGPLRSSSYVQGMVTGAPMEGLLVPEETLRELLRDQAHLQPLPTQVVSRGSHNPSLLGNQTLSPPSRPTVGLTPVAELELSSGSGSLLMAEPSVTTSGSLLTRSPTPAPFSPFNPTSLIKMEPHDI
Chain of HSF1 (Q00613 whole entry): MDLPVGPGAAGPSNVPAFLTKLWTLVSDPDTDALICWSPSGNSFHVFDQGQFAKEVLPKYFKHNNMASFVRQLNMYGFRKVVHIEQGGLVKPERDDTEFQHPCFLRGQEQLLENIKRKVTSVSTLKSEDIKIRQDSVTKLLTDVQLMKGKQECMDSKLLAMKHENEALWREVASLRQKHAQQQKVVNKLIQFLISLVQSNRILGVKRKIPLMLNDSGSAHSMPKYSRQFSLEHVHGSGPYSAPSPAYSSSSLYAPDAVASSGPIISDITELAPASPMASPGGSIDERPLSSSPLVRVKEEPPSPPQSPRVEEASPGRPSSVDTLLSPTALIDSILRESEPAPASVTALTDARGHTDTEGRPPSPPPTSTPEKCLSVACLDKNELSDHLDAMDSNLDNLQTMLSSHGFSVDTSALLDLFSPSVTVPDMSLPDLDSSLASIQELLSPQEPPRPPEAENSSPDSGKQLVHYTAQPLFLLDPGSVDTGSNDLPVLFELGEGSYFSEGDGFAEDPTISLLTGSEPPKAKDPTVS
Chain of ETV5 (P41161 whole entry): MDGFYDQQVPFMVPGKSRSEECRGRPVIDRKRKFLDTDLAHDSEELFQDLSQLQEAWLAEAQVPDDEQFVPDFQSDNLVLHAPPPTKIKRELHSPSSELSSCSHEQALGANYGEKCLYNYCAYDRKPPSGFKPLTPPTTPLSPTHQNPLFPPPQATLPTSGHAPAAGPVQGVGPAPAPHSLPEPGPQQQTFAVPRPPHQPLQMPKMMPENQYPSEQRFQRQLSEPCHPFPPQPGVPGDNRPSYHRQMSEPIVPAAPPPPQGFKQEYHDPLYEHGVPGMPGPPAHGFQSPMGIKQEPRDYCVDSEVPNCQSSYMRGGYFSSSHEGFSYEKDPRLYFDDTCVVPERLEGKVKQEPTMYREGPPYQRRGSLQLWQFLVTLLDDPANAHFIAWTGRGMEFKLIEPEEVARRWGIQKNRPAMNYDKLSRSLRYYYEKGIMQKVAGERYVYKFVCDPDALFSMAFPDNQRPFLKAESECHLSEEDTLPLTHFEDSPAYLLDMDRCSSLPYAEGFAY
Chain of ETV1 (P50549 whole entry): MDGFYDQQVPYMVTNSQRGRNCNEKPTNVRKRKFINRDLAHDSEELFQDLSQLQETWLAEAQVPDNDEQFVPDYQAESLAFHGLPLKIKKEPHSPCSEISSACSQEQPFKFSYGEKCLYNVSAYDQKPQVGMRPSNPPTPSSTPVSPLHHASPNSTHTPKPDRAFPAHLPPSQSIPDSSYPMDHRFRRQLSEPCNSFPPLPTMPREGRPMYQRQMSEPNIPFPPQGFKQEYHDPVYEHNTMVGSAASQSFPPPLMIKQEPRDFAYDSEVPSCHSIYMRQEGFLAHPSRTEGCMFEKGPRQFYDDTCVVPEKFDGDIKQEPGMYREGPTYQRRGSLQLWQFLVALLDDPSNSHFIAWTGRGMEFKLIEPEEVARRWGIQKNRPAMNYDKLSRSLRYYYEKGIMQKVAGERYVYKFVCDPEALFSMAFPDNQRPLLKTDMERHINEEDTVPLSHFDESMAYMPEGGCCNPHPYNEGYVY
Chain of ETV6 (P41212 whole entry): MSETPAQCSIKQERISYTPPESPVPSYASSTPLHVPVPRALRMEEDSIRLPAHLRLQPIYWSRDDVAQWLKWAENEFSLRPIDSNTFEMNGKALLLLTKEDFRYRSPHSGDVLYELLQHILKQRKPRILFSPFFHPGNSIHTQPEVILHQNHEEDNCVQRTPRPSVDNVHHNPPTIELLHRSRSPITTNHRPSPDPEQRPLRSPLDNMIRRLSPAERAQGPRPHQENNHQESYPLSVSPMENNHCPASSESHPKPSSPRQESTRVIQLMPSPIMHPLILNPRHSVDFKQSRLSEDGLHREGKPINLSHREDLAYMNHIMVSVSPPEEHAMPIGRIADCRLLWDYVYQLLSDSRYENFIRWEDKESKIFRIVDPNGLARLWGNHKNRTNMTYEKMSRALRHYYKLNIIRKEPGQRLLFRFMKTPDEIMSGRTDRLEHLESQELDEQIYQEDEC

For the sequence AATTCC, the binding signal was 2.05 fold enrichment (6-mer frequency, TF over GST control) in the assay with FEV; 2.1 fold enrichment (6-mer frequency, TF over GST control) with ETV5; 2.07 fold enrichment (6-mer frequency, TF over GST control) with HSF1; 1.93 fold enrichment (6-mer frequency, TF over GST control) in the assay with SPIC; 1.92 fold enrichment (6-mer frequency, TF over GST control) with ELF4; 1.55 fold enrichment (6-mer frequency, TF over GST control) in the assay with ELK4. For the same sequence, the binding signal in the assay with ETV2 was 2.11 fold enrichment (6-mer frequency, TF over GST control); with ELF3 it was 1.7 fold enrichment (6-mer frequency, TF over GST control); with CRX, 2.04 fold enrichment (6-mer frequency, TF over GST control); in the assay with ETV1, 1.95 fold enrichment (6-mer frequency, TF over GST control); in the assay with ERF, 1.65 fold enrichment (6-mer frequency, TF over GST control); with ETV3L, 1.87 fold enrichment (6-mer frequency, TF over GST control). The binding signal in the assay with ETS2 was 1.86 fold enrichment (6-mer frequency, TF over GST control); in the assay with SPDEF it was 1.98 fold enrichment (6-mer frequency, TF over GST control); with ETV7, 1.7 fold enrichment (6-mer frequency, TF over GST control); with ELF5 it was 2.39 fold enrichment (6-mer frequency, TF over GST control); with ETV3, 2.09 fold enrichment (6-mer frequency, TF over GST control); in the assay with ETV6, 1.97 fold enrichment (6-mer frequency, TF over GST control).
